Laboratory results reported in PubChem BioAssay AID504832 (National Center for Advancing Translational Sciences (NCATS), 2011).
Screen size: about 310,000 compounds; about 18,000 (5.8%) were called active. About 22% were inconclusive and are not listed. The call rests on the fitted dose curve; in most records, active means well fitted inhibition curve with a large enough effect; inconclusive means small, poorly fitted or top-dose-only effect, or another doubt; inactive means no such curve, though single readings can be large or run the other way. What follows is part of a selection rich in actives, with near analogues and random picks from the rest. A call without a number means that no potency is given here.
Potency means the concentration at half of the fitted maximal effect.

Test: Primary qHTS for delayed death inhibitors of the malarial parasite plastid, 48 hour incubation
Details: P. falciparum luciferase growth in erythrocytes; series mostly up to 28.7 µM
Method in brief: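 Growth was read as firefly luciferase luminescence after a 48 h, 37 C, 5% CO2 exposure of compounds to reporter-bearing P. falciparum cultures (0.1% parasitemia, 2% hematocrit final) in Albumax-supplemented RPMI 1640.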
With Cc1cc(C)c(S(=O)(=O)c2cc(F)ccc2C)c(=O)[nH]1 the Potency was “inactive”.
For S=C(NCC1CCCO1)N1CCN(c2ccc(Cl)c(Cl)c2)CC1 (stereo not drawn), the Potency was “inactive”.
For COc1ccc(N2CCN(C(=O)c3cccs3)CC2)cc1, the Potency was “inactive”.
For COc1cc2ccccc2cc1C(=O)Nc1ccncc1, the Potency was “inactive”.
In the case of CC(C)(C)c1cc[n+](-c2[nH]c(=O)sc2/C=N/N=C(\[O-])c2ccccc2)cc1, the Potency was “inactive”.
For COc1ccc(NS(=O)(=O)c2cccc(C(=O)NCCc3ccc(S(N)(=O)=O)cc3)c2)cc1, the Potency was “inactive”.
In the case of CCCCn1c(N)c(N(CCC(C)C)C(=O)COC(=O)c2cccnc2OCC)c(=O)[nH]c1=O, the Potency was “inactive”.
With COC(=O)c1cc(NC(=O)c2ccco2)ccc1N1CCOCC1 the Potency was “inactive”.
With CCC(=O)Nc1cc(C(F)(F)F)ccc1N1CCCC1 the Potency was “inactive”.
With CCCc1nc2c(C)cc(-c3nc4ccccc4n3C)cc2n1Cc1ccc(-c2ccccc2C(=O)O)cc1 the Potency was 3.79 µM (active).
In the case of N#CCSc1nc(-c2ccccc2)nc2ccc(F)cc12, the Potency was “inactive”.
For CCS(=O)(=O)Nc1cccc(-c2cc(-c3ccccc3)c3cc(C)ccc3n2)c1, the Potency was “inactive”.
For COCCN(C(=O)CSCc1ccc(C)cc1)c1c(N)n(CC(C)C)c(=O)[nH]c1=O, the Potency was “inactive”.
For CCCCc1nc2cc(C(=O)NCCc3cnn(C)c3)ccc2o1, the Potency was “inactive”.
With CCCCCCC(=O)Nc1nc(C)c(-c2csc(Nc3cccc(OC)c3)n2)s1 the Potency was 5.22 µM (active).
With CC1CCN(C(=O)COC(=O)c2cc(=O)[nH]c3ccccc23)CC1 the Potency was “inactive”.
For O=C1Nc2ccc(Br)cc2/C1=N/N=C/C1=C(N2CCOCC2)C(=C\c2ccccc2)/CC1, the Potency was “inactive”.
For CCN(C(=O)CSc1ncnc2c1cnn2-c1ccccc1)C1CCS(=O)(=O)C1 (stereo not drawn), the Potency was “inactive”.
In the case of CC(=O)N1CCc2c(sc(NC(=O)CCS(=O)(=O)c3ccccc3)c2C#N)C1, the Potency was “inactive”.
For C/C(=N\NC(=O)Cc1ccccc1[N+](=O)[O-])c1cccnc1, the Potency was “inactive”.
For CSCCC(NC(=O)c1ccco1)C(=O)NCCc1ccc(F)cc1 (stereo not drawn), the Potency was “inactive”.
For C(=N\N1CCN(c2ccccn2)CC1)/C1=C(N2CCOCC2)C(=C/c2ccccc2)/CC1, the Potency was 10.4 µM (active).
For COc1ccc(NC(=S)NCc2cccs2)c(OC)c1, the Potency was “inactive”.
In the case of CN(C(=O)CC1C(=O)NCCN1Cc1ccc(F)cc1Cl)C1CCCCC1 (stereo not drawn), the Potency was 11.7 µM (active).
For O=C(COc1nsnc1N1CCOCC1)Nc1ccccc1Cl, the Potency was “inactive”.
In the case of CC(C)Cc1cc(C(=O)NCCc2ccccc2)no1, the Potency was “inactive”.
In the case of CCN1CCCC1CNC(=O)c1cc2cc(OC)c(OC)cc2[nH]1 (stereo not drawn), the Potency was “inactive”.
With COc1cc2c(cc1O)[C@H](Cc1ccc(Oc3cc(C[C@@H]4NCCc5cc(OC)c(O)cc54)ccc3O)cc1)NCC2 the Potency was 0.738 µM (active).
In the case of CCOc1ccc(N(CC)S(=O)(=O)c2cccc3nsnc23)cc1, the Potency was “inactive”.
For C=CCN1CN(S(=O)(=O)c2ccc(OC)cc2)c2nc3ccccc3nc21, the Potency was “inactive”.
In the case of COc1cc(NC(=O)c2cc([N+](=O)[O-])ccc2Br)ccc1NC(=O)c1ccco1, the Potency was “inactive”.
For Cc1cc(/C=C2/SC(=O)N(CC(=O)N3CCCC3)C2=O)c(C)n1C, the Potency was “inactive”.
With NC(=O)CSc1nnc(NC(=O)c2ccc(Br)o2)s1 the Potency was “inactive”.
In the case of Cc1cccc(C)c1NC(=O)COC(=O)c1ccccc1O, the Potency was “inactive”.
With O=C(Nc1ccncc1)c1cc(-c2ccccn2)nc2ccc(Br)cc12 the Potency was “inactive”.
For COc1ccc(Cc2nc3ccc(C(=O)NCC4CCOCC4)cc3o2)cc1OC, the Potency was “inactive”.
For COc1ccc(CC(=O)OC(C)C(=O)Nc2ccc(S(N)(=O)=O)cc2)cc1 (stereo not drawn), the Potency was “inactive”.
In the case of CC(C)N(Cc1ccccc1)C(=S)Nc1ccc(OC(F)F)cc1, the Potency was “inactive”.
In the case of O=C1c2ccccc2C2=Nc3ccccc3SC(c3ccccc3F)C12 (stereo not drawn), the Potency was 0.329 µM (active).
In the case of Cc1c(O)c(C)c2c(c1O)C(=O)C[C@@H](c1ccccc1)O2, the Potency was 13.1 µM (active).
In the case of Cc1ccc(N(CC(=O)Nc2cccc(N(C)S(C)(=O)=O)c2)S(C)(=O)=O)cc1, the Potency was “inactive”.
With Cc1cccc(NC(=O)c2sc3nc4c(c(-c5ccco5)c3c2N)CCC4)c1 the Potency was 2.08 µM (active).
In the case of CN(CC(=O)Nc1ccc(Cl)cc1)C(=O)c1ccc(COc2ccccc2)cc1, the Potency was “inactive”.
With CCC(C)[C@H](NC(=O)N1c2ccccc2NC(=O)[C@@H]1C(C)C)C(=O)N[C@@H](Cc1ccccc1)C(=O)O (stereo partly drawn) the Potency was “inactive”.
With O=C(COc1ccccc1)NCCc1nc2ccccc2[nH]1 the Potency was “inactive”.
In the case of CN(c1ccc(O)cc1)c1nc(-c2cccnc2)cs1, the Potency was “inactive”.
In the case of COc1ccc(OCC(=O)OCC(=O)Nc2ccc(S(=O)(=O)N3CCCCC3)cc2)cc1, the Potency was “inactive”.
For Cn1c(=O)c2c(ncn2CCc2ccccc2)n(C)c1=O, the Potency was “inactive”.
For O=c1onc(-c2cccs2)n1Cc1ccccc1, the Potency was “inactive”.
In the case of COc1cc2c(cc1OC)CN(C(=O)c1ccc(S(=O)(=O)N3CCCCCC3)cc1)CC2, the Potency was 6.57 µM (active).
In the case of O=C(c1ccco1)N1CCN(C(=S)Nc2cc(F)cc(F)c2)CC1, the Potency was “inactive”.
For CCOC(=O)c1c(C)[nH]c(C(=O)OCC(=O)N2CCCC2=O)c1C, the Potency was “inactive”.
In the case of Cc1ccc(C(=O)c2c(NC(=O)c3ccncc3)sc3c2CCCC3)cc1, the Potency was 6.57 µM (active).
For NC(=O)c1c(NC(=O)c2ccccc2)sc2c1CCCC2, the Potency was “inactive”.
For Cc1ccc(NC(=O)c2c(NC(=O)CCC(=O)O)sc3c2CCCCC3)cc1, the Potency was “inactive”.
With Cc1c(CCC(=O)O)c(=O)oc2cc(OCc3ccc(Br)cc3)ccc12 the Potency was “inactive”.
In the case of O=C(CNC(=O)c1ccc(Br)o1)Nc1ccccc1, the Potency was “inactive”.
With CN(C(=O)COC(=O)CCCc1c[nH]c2ccccc12)c1c(N)n(Cc2ccccc2)c(=O)[nH]c1=O the Potency was “inactive”.
With Cn1nc(C(F)(F)F)c2cc(C(=O)N3CCOCC3)sc21 the Potency was “inactive”.
In the case of COc1cccc(CNS(=O)(=O)c2ccc3c(c2)CC(C)N3C(C)=O)c1 (stereo not drawn), the Potency was “inactive”.
With CC(C)Nc1ncnc2c1nnn2Cc1ccccc1 the Potency was “inactive”.
With CC(C)Cc1cc(C(=O)Nc2cc(Br)ccc2O)no1 the Potency was 1.85 µM (active).
In the case of COc1ccccc1N(CC(=O)NC1CCCC1)C(=O)C1(C)CC(=O)N=C2C=CC(C)=CN21 (stereo not drawn), the Potency was “inactive”.
In the case of CCOc1cc(C2C(C(=O)c3ccco3)=C(O)C(=O)N2Cc2ccccc2)ccc1O (stereo not drawn), the Potency was “inactive”.
In the case of CC(C)(C)NC(=O)C(c1ccc(Cl)cc1)N(CCO)C(=O)c1snc(C(N)=O)c1N (stereo not drawn), the Potency was 6.57 µM (active).
In the case of COC(=O)c1[nH]c2ccccc2c1NC(=O)CN1CCCc2ccccc21, the Potency was 2.08 µM (active).
With CCOc1ccc2[nH]c3nc(SCC(=O)NC4CCCC4)nnc3c2c1 the Potency was “inactive”.
In the case of CC1Cc2ccccc2N1C(=O)c1cc2sccc2n1Cc1ccccc1 (stereo not drawn), the Potency was 11.7 µM (active).
